# According to PubChem BioAssay (NCATS):
# Records with an inconclusive call do not appear. Entries that show only a call come without a potency. Unmarked numbers belong to inactive results. Activity calls are given as the source filed them. Calls come from the whole dose curve; as a rule, active = well fitted curve in the direction sought with a large enough effect; inconclusive = small, poorly fitted or top-dose-only effect, or another doubt; inactive = no such curve, though single readings can be large; an effect the other way counts as inactive or inconclusive. Peptide text beside a SMILES is read from it.
# Columns and labels:
# [1] = biological target: Cellular tumor antigen p53 (Homo sapiens) (UniProt P04637); experiment: Primary qHTS for small molecule compounds that upregulate eGFP-tagged delta133p53alpha (in N-terminal) cells. (AID 2060322); details: NCI-H358 eGFP-delta133p53alpha fluorescence, 24 h; activation: stronger effect = higher value; note: nearly all actives have a fitted effect of over 75% in size; note: potency is the fitted concentration of half-maximal effect; for activation: series mostly up to about 56 µM
# Summary of the method: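 NCI-H358 cells pre-induced 24 h with 10 ng/ml doxycycline to express N-terminal eGFP-delta133p53alpha, then dosed 24 h at 37C without doxycycline; fixed, Hoechst-stained, GFP intensity by laser scanning cytometry, normalized to DMSO (0%) and 57.5 uM 5-azacytidine (100%).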
# [2] = biological target: Aldehyde dehydrogenase, mitochondrial (Homo sapiens) (UniProt P05091); experiment: qHTS for Inhibitors of the Aldehyde Dehydrogenase Family (ALDH2) Primary screen (AID 2061308); note: nearly all actives have a fitted effect of over 55% in size
# [3] = biological target: Retinaldehyde dehydrogenase 3 (Homo sapiens) (UniProt P47895); experiment: qHTS for Inhibitors of the Aldehyde Dehydrogenase Family (ALDH1A3) Primary screen (AID 2061315)
# Sequence of Cellular tumor antigen p53 (Homo sapiens) (P04637 whole entry, looked up): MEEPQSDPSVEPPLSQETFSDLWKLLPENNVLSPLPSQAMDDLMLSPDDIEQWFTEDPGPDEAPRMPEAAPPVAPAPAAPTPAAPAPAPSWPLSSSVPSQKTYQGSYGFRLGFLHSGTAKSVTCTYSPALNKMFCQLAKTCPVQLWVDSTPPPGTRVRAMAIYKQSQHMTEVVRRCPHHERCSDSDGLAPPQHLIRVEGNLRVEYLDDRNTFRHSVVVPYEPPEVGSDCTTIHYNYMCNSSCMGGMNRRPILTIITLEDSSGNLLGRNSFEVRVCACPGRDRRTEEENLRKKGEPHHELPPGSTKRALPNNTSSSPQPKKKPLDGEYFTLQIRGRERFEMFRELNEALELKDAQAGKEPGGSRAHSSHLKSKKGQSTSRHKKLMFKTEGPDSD
SMILES,activation [1],Potency [2],Potency [3],Potency [1],"activity change, negative = inhibition [2]","activity change, negative = inhibition [3]"
Cc1ncc([N+](=O)[O-])n1C[C@H](O)CN1CCOCC1,2.33%,inactive,inactive,–,–,–
CC(C)(C)c1ccc(C(=O)Nc2cc(Cl)c(Br)cc2C(=O)O)cc1,-3.67%,inactive,inactive,–,–,–
CC1(C)CC[C@]2(C(=O)O)CC[C@]3(C)C(=CCC4[C@@]5(C)CC[C@H](O)C(C)(C)C5CC[C@]43C)C2C1 (some centres not stated),-0.763%,inactive,inactive,–,–,–
Cc1nc2c(C(F)(F)F)cccc2nc1-c1ccc(-c2cccc(S(C)(=O)=O)c2)cc1,-2.68%,inactive,inactive,–,–,–
CC1(c2nc3c(C(N)=O)cccc3[nH]2)CCCN1 (configuration not stated),-1.43%,inactive,inactive,–,–,–
C[C@@H]1O[C@@H](O[C@H]2[C@@H](OC(=O)[C@]34CCC(C)(C)CC3C3=CCC5[C@@]6(C)C[C@H](O)[C@H](O[C@@H]7O[C@H](C(=O)O)[C@@H](O)[C@H](O)[C@H]7O)[C@@](C)(C(=O)O)C6CC[C@@]5(C)[C@]3(C)CC4)OC[C@H](O)[C@@H]2O)[C@H](O)[C@H](O)[C@H]1O[C@@H]1OC[C@@H](O)[C@H](O)[C@H]1O (some centres not stated),-8.93%,inactive,inactive,–,–,–
C=C1CC[C@H]2[C@@](C)(CCC(O)[C@@]2(C)CO)[C@@H]1/C=C/C(=C\C(=O)O)C(=O)O (some centres not stated),-2.29%,inactive,inactive,–,–,–
CC1(C)CC[C@]2(C(=O)O)CC[C@]3(C)C(=CCC4[C@@]5(C)CC[C@H](O[C@@H]6O[C@H](C(=O)O)[C@@H](O[C@@H]7OC[C@@H](O)[C@H](O)[C@H]7O)[C@H](O)[C@H]6O)C(C)(C)C5CC[C@]43C)C2C1O (some centres not stated),-1.79%,inactive,inactive,–,–,–
C=C1CC[C@@]2(OC1)O[C@H]1CC3[C@@H]4CC=C5C[C@H](O[C@H]6OC[C@@H](O)C(O)[C@@H]6O[C@@H]6O[C@@H](C)[C@H](O)[C@@H](O[C@@H]7O[C@H](CO)[C@@H](O)[C@H](O)[C@H]7O)[C@H]6O)C[C@@H](O)[C@]5(C)C4CC[C@]3(C)[C@H]1[C@@H]2C (some centres not stated),-6.25%,inactive,inactive,–,–,–
CC(=O)c1ccc2c(c1)C(O)C(C(C)(C)O)O2 (configuration not stated),-6.11%,inactive,inactive,–,–,–
CC(=O)OC12CC(C)C(O)C1/C=C(/COC1OC(CO)C(O)C(O)C1O)CCC1C(/C=C(\C)C2=O)C1(C)C (configuration not stated),-9.16%,inactive,inactive,–,–,–
CO[C@H]1/C=C/C=C/C=C/C[C@H](OC(=O)[C@@H](C)NC(=O)C2CCCCC2)[C@H](C)[C@@H](O)/C(C)=C/CCc2cc(O)cc(c2)NC(=O)C1,–,inactive,inactive,2.81 µM (active),–,–
O=C(CSc1nc2ccccc2c(=O)n1-c1ccccc1)Nc1ccc2c(c1)CCC2,5.67%,inactive,inactive,–,–,–
CCCC(=O)C1(c2ccccc2)CCN(C(=O)[C@@H](Cc2ccc(OC)cc2)NC(=O)[C@@H](N)Cc2cncn2C)CC1,4.3%,inactive,inactive,–,–,–
CC(=O)C1(C)CCC2C3C=C(C)C4=CC(=O)CCC4(C)C3CCC21C (configuration not stated),-17%,inactive,inactive,–,–,–
C=C1CC2OC(=O)C(COC)C2C(OC(=O)/C(C)=C\C)CC2(C)OC1=CC2=O (configuration not stated),–,inactive,inactive,14.8 µM (active),–,–
C=C(C=O)[C@]1(O)C[C@@]2(C)C(=CC1=O)C=C[C@H](OC(=O)/C=C/C=C/[C@H](C)CC)[C@@H]2C,–,inactive,inactive,4.65 µM (active),–,–
C[C@@H]1O[C@@H](O[C@H]2[C@H](OC(=O)[C@]34CCC(C)(C)C[C@H]3C3=CCC5[C@@]6(C)CC[C@H](O[C@@H]7O[C@H](CO[C@@H]8OC[C@H](O)[C@H](O)[C@H]8O[C@@H]8OC[C@@H](O)[C@H](O)[C@H]8O)[C@@H](O)[C@H](O)[C@H]7O)C(C)(C)C6CC[C@@]5(C)[C@]3(C)C[C@H]4O)O[C@H](CO)[C@@H](O)[C@@H]2O)[C@H](O[C@@H]2O[C@H](CO)[C@@H](O)[C@H](O)[C@H]2O)[C@H](O)[C@H]1O[C@@H]1OC[C@@H](O)[C@H](O[C@@H]2OC[C@@H](O)[C@H](O)[C@H]2O)[C@H]1O (some centres not stated),-9.92%,–,–,–,6.45% [at 11.2 µM],8.82% [at 11.2 µM]
CC1(CO)CC[C@]2(C(=O)O[C@@H]3O[C@H](CO)[C@@H](O)[C@H](O)[C@H]3O)CC[C@]3(C)C(=CCC4[C@@]5(C)CC[C@H](O[C@@H]6O[C@H](C(=O)O)[C@@H](O)[C@H](O)[C@H]6O)C(C)(C)C5CC[C@]43C)C2C1 (some centres not stated),-4.46%,inactive,inactive,–,–,–
COc1ccc(/C=C/C(=O)O[C@H]2[C@@H]3C=CO[C@@H](O[C@@H]4O[C@H](CO)[C@@H](O)[C@H](O)[C@H]4O)[C@@H]3[C@@]3(CO)O[C@@H]23)cc1O,-2.29%,inactive,inactive,–,–,–
CC(C)=CCC[C@](C)(O[C@@H]1O[C@H](CO)[C@@H](O)[C@H](O)[C@H]1O)[C@H]1CC[C@]2(C)[C@@H]1[C@H](O)CC1[C@@]3(C)CC[C@H](O)C(C)(C)C3[C@@H](O[C@@H]3O[C@H](CO)[C@@H](O)[C@H](O)[C@H]3O[C@@H]3OC[C@@H](O)[C@H](O)[C@H]3O)C[C@]12C (some centres not stated),-15.3%,inactive,inactive,–,–,–
C=C(C)C1Cc2cc(C(=O)OC3OC(CO)C(O)C(O)C3O)ccc2O1 (configuration not stated),9.92%,inactive,inactive,–,–,–

SMILES,activation [1],Potency [2],Potency [3],Potency [1],"activity change, negative = inhibition [2]","activity change, negative = inhibition [3]"
CC1CCC2C(C)(C)C(O)CCC2(C)C12Cc1c(O)cc3c(c1O2)CN=C3N (configuration not stated),12.5%,inactive,inactive,–,–,–
CC(=O)OC1C(O)CC2(C)C(CCC3(C)C2CC=C2C4C5(CCC(CO[C@@H]6O[C@H](CO)[C@@H](O)[C@H](O)[C@H]6O)(OC5=O)C4(C)O)C(O)CC23C)C1(C)C (some centres not stated),-11.5%,inactive,inactive,–,–,–
O=C(O)C(Cc1ccccc1)NC(=O)C1CCCN1 (stereo not drawn) (H-Pro-Phe-OH; configuration not given here),-13.7%,inactive,inactive,–,–,–
CC(C)=CCC[C@@](C)(O)[C@H]1CC[C@]2(C)[C@@H]1[C@H](O)CC1[C@@]3(C)CC[C@H](O[C@@H]4O[C@H](CO)[C@@H](O)[C@H](O)[C@H]4O[C@@H]4O[C@H](CO)[C@@H](O)[C@H](O)[C@H]4O)C(C)(C)[C@@H]3CC[C@]12C (some centres not stated),-17.6%,inactive,inactive,–,–,–
CC(=O)OC1C(C)C2C(OC3OC(CO)C(O)C(O)C3O)OC=C(C(=O)O)C2C1OC(=O)c1ccccc1 (configuration not stated),5.34%,inactive,inactive,–,–,–
O=C(NCc1ccccc1-c1ccccc1C(=O)NCCc1ccccn1)OCc1ccccc1,1%,inactive,inactive,–,–,–
CC1(CO)CCCC2(C)C1C(OC(=O)c1ccccc1)C=C1C(=O)OCC12O (configuration not stated),–,inactive,inactive,20.9 µM (active),–,–
COC(=O)C12C(=O)C(C)=C(O)C1(C)C(C)=CC1C34CCC(OC3=O)C(C)(C)C4CCC12C (configuration not stated),-16%,inactive,inactive,–,–,–
C=C(C)C1CC[C@]2(C(=O)O)CC[C@]3(C(=O)O)[C@H](CCC4[C@@]5(C)CC[C@H](O)C(C)(C)C5CC[C@]43C)C12 (some centres not stated),-12.5%,inactive,inactive,–,–,–
CCC(C)/C=C(C)/C=C/C1=CC2=C(Cl)C(=O)C(C)(OC(C)=O)C(=O)C2=CN1CCCC(=O)O (configuration not stated),0.763%,inactive,inactive,–,–,–
C=CCC/C=C/C#CCCCCCCCC[C@H]1C(=O)O[C@H](C)[C@@H]1O,8.4%,inactive,inactive,–,–,–
C[C@@H]1O[C@@H](O[C@H]2[C@H](O)[C@@H](O)[C@H](OC[C@H]3O[C@@H](OC(=O)[C@]45CCC(C)(C)C[C@H]4C4=CCC6[C@@]7(C)C[C@@H](O)[C@H](O)[C@@](C)(CO)C7[C@H](O)C[C@@]6(C)[C@]4(C)CC5)[C@H](O)[C@@H](O)[C@@H]3O)O[C@@H]2CO)[C@H](O)[C@H](O)[C@H]1O (some centres not stated),16%,inactive,inactive,–,–,–
COC1=Cc2c(nc3n(c2=O)C(C)C(=O)NC3(O)C(C)C)OC=C1 (configuration not stated),-17.6%,inactive,inactive,–,–,–
CC(C)(C)c1ccc(NC(=O)N2CCN(c3ncccc3Cl)CC2)cc1,-11.5%,inactive,inactive,–,–,–
CC(=O)O[C@H]1C[C@@](O)(C(C)C)[C@@H]2[C@@H](OC(=O)c3ccc(O)cc3)CC(C)=CC[C@@]12C,21.4%,inactive,inactive,–,–,–
O=C(O)[C@H]1CCCC[C@H]1C(=O)N1CCc2ccccc2[C@H]1CN1C(=O)c2ccccc2C1=O,-3%,inactive,inactive,–,–,–
C/C(=C\CC[C@H](CO)[C@@H]1CC[C@]2(C)C3=C(CC[C@@]12C)[C@@]1(C)CCC(=O)C(C)(C)C1CC3)C(=O)O (some centres not stated),-4.58%,inactive,inactive,–,–,–
O=C(OCC1=CC(Cl)C(O)C(OC(=O)c2ccccc2)C1O)c1ccccc1 (configuration not stated),-22.9%,inactive,inactive,–,–,–
CO[C@@H]1[C@H](O)CCC2(CO2)[C@H]1[C@@]1(C)O[C@@H]1CC=C(C)C (some centres not stated),0.763%,inactive,inactive,–,–,–
C=C1[C@H]2CCC3[C@]4(C)CCC[C@@](C)(C(=O)O)C4CC[C@]3(C2)[C@H]1OC(C)=O (some centres not stated),-17.6%,inactive,inactive,–,–,–
C=C(CC/C=C(\C)C(=O)O)C1(O)CC=C(C)CC1 (configuration not stated),-21.4%,inactive,inactive,–,–,–
CC(=O)O[C@@H]1CC2C(C)(C)C(=O)C=C[C@]2(C)C2CC[C@]3(C)C(=CC(=O)[C@@H]3c3ccoc3)[C@@]21C (some centres not stated),1.53%,inactive,inactive,–,–,–
